This is part of a sample that, as a whole, favours compounds with a hit. Of some 79,000 tested, about 15% had one in any assay. Values without a mark were called inactive. The source made the active and inactive calls. Rule as the data show it: active = growth inhibition above about 70%; inactive = the rest.
Test: NCI Yeast Anticancer Drug Screen. Data for the sgs1 mgt1 strain (AID 161);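 also: 0% = growth of cultures given vehicle only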
Details: S. cerevisiae sgs1 mgt1 strain, at 5.0 µM (retest, dose inferred, filed as 0.5), hits give high values
Summary of the method: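 Compounds are added to genetically altered yeast, and growth is compared with cultures given vehicle alone to give percent inhibition.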

Structure (SMILES)	growth inhibition
CCCCCCCCCCCCCCCCCO	-3%
COc1cc(C(c2cc3c(cc2O)OCO3)N2CCOCC2)cc(OC)c1OC (centres undefined)	-3%
O=C1OCc2cccc3cccc1c23	4%
CSC(=S)NNC(C)c1nccc2ccccc12 (centres undefined)	29%
N#Cc1c(Cl)nc2ccccc2c1N=[N+]=[N-]	-14%
CC(C)(C)CC(C)(C)c1ccc(OCCSC(=N)N)cc1	75% (active)
COC1CCC(O)C(CO)O1 (centres undefined)	100% (active)
CC(=O)N(C1=C(Cl)C(=O)c2ccccc2C1=O)c1ccc(Cl)cc1	100% (active)
Cc1nc(N2N=C(c3ccc(Cl)cc3)CCC2=O)sc1[N+](=O)[O-]	-1%
Cn1c2c(c3ccccc31)CCN1C[C@@H]3CCCC[C@H]3C[C@@H]21	-2%
Cn1cc(NC(=O)Nc2cc(C(=O)Nc3cc(C(=O)Nc4ccc5cc(S(=O)(=O)O)cc(S(=O)(=O)O)c5c4)n(C)c3)n(C)c2)cc1C(=O)Nc1cc(C(=O)Nc2ccc3cc(S(=O)(=O)O)cc(S(=O)(=O)O)c3c2)n(C)c1	69%
CC(=O)Oc1c(Cl)cc(Cl)cc1C(c1cc(Cl)cc(Cl)c1OC(C)=O)C(Cl)(Cl)Cl	-1%
CCCCCc1ccc2cc(C(=O)O)[nH]c2c1	-4%
C/C(=N/O)c1cc([N+](=O)[O-])c(O)cc1O	-15%
CCOC(=O)CNC(=O)Sc1ccc(C(C)(C)C)cc1C	17%
S=C(N/N=C1\C=Cc2ccccc2C1)N/N=C1\C=Cc2ccccc2C1	-7%
Cc1cccc(Nc2c3c(nc4ccccc24)CCCCC3)c1	-2%
Cc1ccc(NS(=O)(=O)c2ccc(C)cc2)cc1	-11%
CCOC(=O)C(=CNC(=S)Nc1c(CC)cccc1C(C)(C)C)C(=O)OCC	-2%
COC1/C=C/OC2(C)Oc3c(C)c(OC(C)=O)c4c(c3C2=O)C(=O)C=C(NC(=O)/C(C)=C\C=C\C(C)C(O)C(C)C(O)C(C)C(OC(C)=O)C1C)C4=O (centres undefined)	1%
O=C(O)c1ccc(/C=C2\COc3ccccc3C2=O)cc1	13%
Cc1c2c(c(C)c3ccncc13)S(=O)(=O)c1ccccc1-2	38%
Oc1c(Cl)cc(Cl)c2cccnc12	21%
Cc1ccc(S(=O)(=O)Nc2ccc3c(c2)C(=O)c2ccccc2-3)cc1	7%

Same assay, conditions: S. cerevisiae sgs1 mgt1 strain, at 50.0 µM (retest, dose inferred, filed as 5.0), hits give high values

Structure (SMILES)	growth inhibition
Clc1ccc(-c2nc3ccc(Cl)cc3[nH]2)cc1	93% (active)
O=C1c2ccccc2NC(=O)C2C1C(c1ccccc1)CC2(O)c1ccccc1 (centres undefined)	70% (active)
COc1ccc(CC2C(=O)NC(C)C(=O)N(C)C3Cc4ccc(cc4)Oc4cc(ccc4O)CC(C(=O)NC(C)C(=O)NC(C)C(=O)N2C)N(C)C3=O)cc1 (centres undefined)	48%
O=C1c2cccnc2-c2nccc3c2c1nc1cc(Br)ccc13	98% (active)
CCN(C(=O)O)c1ccc(/C=C/c2ccnc3ccccc23)cc1	96% (active)
O=C(/C=C/c1cccc(Cl)c1)c1ccccc1	99% (active)
O.O.O=C(O)C(O)C(O)C(OC1OC(CO)C(O)C(O)C1O)C(O)CO.O=C(O)C(O)C(O)C(OC1OC(CO)C(O)C(O)C1O)C(O)CO.[NH-]C1CCCCC1[NH-].[Pt+2] (centres undefined)	50%
O=C(N=c1sc2ccccc2s1)N=c1sc2ccccc2s1	-20%
Cc1ccsc1/C=N/Nc1ccc2ccccc2n1	97% (active)
CC(C)(C)C1=NC(=S)SC2=NC(=O)C3(NN21)c1ccccc1-c1ccccc13	78% (active)
COC(=O)c1ccc(OC)cc1	-4%
Cc1ccc(/C=C2\CN(C)CC3=C2NC(=S)NC3c2ccc(C)cc2)cc1 (centres undefined)	21%
O=C1NC(=O)/C(=C/C=C/c2ccccc2)S1	98% (active)
Nc1ccc(Cc2ccc(N)cc2[N+](=O)[O-])c([N+](=O)[O-])c1	74% (active)
COc1ccccc1/C=C\C(=O)c1ccccc1	95% (active)
NNC(=S)NN/C=C(\C=Nc1ccccc1)[N+](=O)[O-]	62%
CCCCCCCCCCCCCCCCCO	7%
COc1cc(C(c2cc3c(cc2O)OCO3)N2CCOCC2)cc(OC)c1OC (centres undefined)	28%
O=C1OCc2cccc3cccc1c23	29%
CSC(=S)NNC(C)c1nccc2ccccc12 (centres undefined)	97% (active)

Structure (SMILES)	growth inhibition
N#Cc1c(Cl)nc2ccccc2c1N=[N+]=[N-]	18%
CC(C)(C)CC(C)(C)c1ccc(OCCSC(=N)N)cc1	99% (active)
COC1CCC(O)C(CO)O1 (centres undefined)	99% (active)
CC(=O)N(C1=C(Cl)C(=O)c2ccccc2C1=O)c1ccc(Cl)cc1	99% (active)
Cc1nc(N2N=C(c3ccc(Cl)cc3)CCC2=O)sc1[N+](=O)[O-]	71% (active)
Cn1c2c(c3ccccc31)CCN1C[C@@H]3CCCC[C@H]3C[C@@H]21	-1%
Cn1cc(NC(=O)Nc2cc(C(=O)Nc3cc(C(=O)Nc4ccc5cc(S(=O)(=O)O)cc(S(=O)(=O)O)c5c4)n(C)c3)n(C)c2)cc1C(=O)Nc1cc(C(=O)Nc2ccc3cc(S(=O)(=O)O)cc(S(=O)(=O)O)c3c2)n(C)c1	99% (active)
CC(=O)Oc1c(Cl)cc(Cl)cc1C(c1cc(Cl)cc(Cl)c1OC(C)=O)C(Cl)(Cl)Cl	-5%
CCCCCc1ccc2cc(C(=O)O)[nH]c2c1	59%
C/C(=N/O)c1cc([N+](=O)[O-])c(O)cc1O	80% (active)
CCOC(=O)CNC(=O)Sc1ccc(C(C)(C)C)cc1C	60%
S=C(N/N=C1\C=Cc2ccccc2C1)N/N=C1\C=Cc2ccccc2C1	45%
Cc1cccc(Nc2c3c(nc4ccccc24)CCCCC3)c1	85% (active)
Cc1ccc(NS(=O)(=O)c2ccc(C)cc2)cc1	92% (active)
CCOC(=O)C(=CNC(=S)Nc1c(CC)cccc1C(C)(C)C)C(=O)OCC	27%
COC1/C=C/OC2(C)Oc3c(C)c(OC(C)=O)c4c(c3C2=O)C(=O)C=C(NC(=O)/C(C)=C\C=C\C(C)C(O)C(C)C(O)C(C)C(OC(C)=O)C1C)C4=O (centres undefined)	52%
O=C(O)c1ccc(/C=C2\COc3ccccc3C2=O)cc1	96% (active)
Cc1c2c(c(C)c3ccncc13)S(=O)(=O)c1ccccc1-2	65%
Oc1c(Cl)cc(Cl)c2cccnc12	99% (active)
Cc1ccc(S(=O)(=O)Nc2ccc3c(c2)C(=O)c2ccccc2-3)cc1	95% (active)

From PubChem BioAssay (NCI)
